# Test results from PubChem BioAssay AID687026 (Broad Institute, 2013).
# Results with a measured potency or affinity are listed apart. Calls of active or inactive are those of the source. No rule for the calls is given here.
# Assay: viability loss in CEM21 cells – cell-based, plate reader, dry powder, cytotoxicity control, dose response (AID 687026)
# Conditions: series mostly up to 35 µM
row,Structure (SMILES),outcome
1,O=S(=O)(NCc1ccncc1)c1ccc2c(c1)OCCO2,inactive
2,Cc1noc(C)c1S(=O)(=O)Nc1cccc2c1O[C@@H](CN(C)Cc1ccc(C(F)(F)F)cc1)[C@@H](C)CN([C@@H](C)CO)C2=O,inactive
3,COc1ccccc1CCNCc1ccc(OC)c(OCc2ccccc2)c1,inactive
4,CCCC#Cc1ccc2c(c1)O[C@@H](CN(C)S(=O)(=O)c1cccc(F)c1)[C@@H](C)CN([C@H](C)CO)S2(=O)=O,inactive
5,CCCn1nc(C(=O)Nc2ccc3nc(N4CCOCC4)sc3c2)ccc1=O,inactive
6,CCOc1ccc(C)cc1S(=O)(=O)NCc1ccncc1,inactive
7,Cc1noc(C)c1S(=O)(=O)Nc1cccc2c1O[C@@H](CN(C)Cc1ccc(C(F)(F)F)cc1)[C@H](C)CN([C@H](C)CO)C2=O,inactive
8,COc1ccc(S(=O)(=O)NCc2ccncc2)cc1OC,inactive
9,CCOc1ccc(S(=O)(=O)NCc2ccccn2)cc1,inactive
10,Cc1noc(C)c1S(=O)(=O)Nc1cccc2c1O[C@H](CN(C)Cc1ccc(C(F)(F)F)cc1)[C@@H](C)CN([C@H](C)CO)C2=O,inactive
11,Cc1noc(C)c1S(=O)(=O)Nc1cccc2c1O[C@@H](CN(C)Cc1ccc(C(F)(F)F)cc1)[C@H](C)CN([C@@H](C)CO)C2=O,inactive
12,Cn1c(C(=O)N2CCN(c3nc4ccccc4s3)CC2)cc2sccc21,inactive
13,Cc1ccc(S(=O)(=O)N(C)C[C@@H]2Oc3ccc(NS(=O)(=O)c4c(C)noc4C)cc3CC(=O)N([C@H](C)CO)C[C@@H]2C)cc1,inactive
14,CC(=O)Nc1ccc(NC(=O)CN(c2ccc(C34CC5CC(CC(C5)C3)C4)cc2)S(C)(=O)=O)cc1,inactive
15,Cc1noc(C)c1S(=O)(=O)Nc1cccc2c1O[C@H](CN(C)Cc1ccc(C(F)(F)F)cc1)[C@@H](C)CN([C@@H](C)CO)C2=O,inactive
16,Cc1noc(C)c1S(=O)(=O)N(C)C[C@@H]1Oc2ccc(NC(=O)Nc3ccccc3)cc2CC(=O)N([C@@H](C)CO)C[C@@H]1C,inactive
17,CO[C@@H]1CN(C)C(=O)c2ccc(NC(=O)Nc3cccc(F)c3)cc2OC[C@@H](C)N(C(=O)Nc2cccc(F)c2)C[C@H]1C,inactive
18,CCOc1ccc(OCC)c(S(=O)(=O)NCc2ccncc2)c1,inactive
19,CCOc1ccc(S(=O)(=O)NCc2ccccc2)cc1,inactive
20,C[C@H]1CCCCO[C@@H](CN(C)Cc2ccncc2)[C@@H](C)CN([C@@H](C)CO)C(=O)c2cc(NC(=O)Nc3ccccc3)ccc2O1,inactive
21,CC1(C)CC(NC(=O)C(=O)Nc2ccc(Cl)cc2)CC(C)(C)N1,inactive
22,Cc1noc(C)c1S(=O)(=O)Nc1cccc2c1O[C@H](CN(C)Cc1ccc(C(F)(F)F)cc1)[C@H](C)CN([C@H](C)CO)C2=O,inactive
